# PubChem BioAssay AID743262 (National Center for Advancing Translational Sciences (NCATS), 2014)
# In all, about 1,300 compounds went through this assay and about 25 (2%) were called active. Inconclusive results (about 9%) are left out. Calls come from the whole dose curve; as a rule, active = well fitted activation curve with a large enough effect; inconclusive = small, poorly fitted or top-dose-only effect; inactive = flat fitted curve, though single readings scatter. Many of the other results were omitted from the sample, so actives are more common in it than they were.
# Molecular target: Glucagon-like peptide 1 receptor (Homo sapiens) (UniProt P43220)
# Experiment: qHTS of GLP-1 Receptor Agonists: Hit Validation; for activation: % of control where 0% means no effect
# Settings: HEK293 GLP-1R, cAMP-response luciferase, 4-6 h; series mostly up to 46.1 µM; activation: at the top concentration
# Text: The overall goal of this project was to develop a novel assay for discovering small molecule ligands for class B1 G protein-coupled receptors (GPCRs). Very few agonists (or inverse agonists) with generally weak activity for this entire group of physiologically important receptors are known to date. To establish proof-of-principle that this critical bottleneck can be overcome with a suitable screening approach, our studies focused on the class B1 receptor for glucagon-like peptide-1 (GLP-1R), a potential therapeutic target for diabetes and neurodegenerative disease. The assay was developed in a "mix and measure" format using a cell-based functional readout. Toward this goal, stably transfected HEK293 cell clones were established that co-express (i) a cAMP-responsive luciferase reporter gene, and (ii) GLP-1Rs that upon ligand interaction either stimulate (agonists) or inhibit (inverse agonists) luciferase activity. In different cell lines to be used for screening, expressed GLP-1Rs are specifically optimized for high sensitivity detection of either weak agonists (hypersensitive receptor) or inverse agonists (constitutively active receptor mutant). In addition, control cell lines were developed that express either the cAMP-responsive reporter gene without recombinant GLP-1Rs (enabling initial exclusion of GLP-1R independent effects of candidate probes), or the reporter gene together with wild type GLP-1Rs (for confirmation of probe activity at this receptor), or the reporter gene in combination with the constitutively active orphan receptor GPR119 (enabling initial exclusion of GLP-1R independent inhibitory effects of candidate inverse agonists). To that end, this assay was optimized for 1536-well format and screened against the MLSMR. NIH Molecular Libraries Probe Production Network [MLPCN] NIH Chemical Genomics Center [NCGC] Grant: NS064851 PI Name: Martin Beinborn, Tufts Medical Center
# In a white solid 1536-well plate, 6 uL of cells are dispensed in DMEM without phenol red, 10% Nu serum, and 1% pen-strep medium. The plates are then incubated for 12 hours at 37 deg C at 5% CO2 before 23 nL of compounds are added. After a 4-6 hr incubation at37 deg C and 5% CO2, 3 uL of detection reagent are added and after a 12 min incubation at RT, a luminescent read is obtained on the ViewLux.
# Potency is the fitted concentration of half-maximal effect.
# Glucagon-like peptide 1 receptor (Homo sapiens), sequence (P43220 whole entry, looked up): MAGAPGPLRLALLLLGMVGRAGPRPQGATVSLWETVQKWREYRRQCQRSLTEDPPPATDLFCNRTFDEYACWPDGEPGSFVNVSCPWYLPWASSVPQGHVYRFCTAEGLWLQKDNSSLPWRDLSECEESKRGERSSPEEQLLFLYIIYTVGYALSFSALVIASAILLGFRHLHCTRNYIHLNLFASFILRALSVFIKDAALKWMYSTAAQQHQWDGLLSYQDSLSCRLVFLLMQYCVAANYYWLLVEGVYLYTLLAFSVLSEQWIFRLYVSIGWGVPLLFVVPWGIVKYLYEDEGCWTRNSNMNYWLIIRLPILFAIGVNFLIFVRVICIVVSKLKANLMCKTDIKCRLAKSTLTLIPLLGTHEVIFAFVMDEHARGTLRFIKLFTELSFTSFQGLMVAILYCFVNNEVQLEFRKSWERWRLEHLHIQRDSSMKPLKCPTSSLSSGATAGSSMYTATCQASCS
Structure (SMILES),activation,Potency
OC(c1ccccc1)c1nc(-c2csc3ccccc23)cs1 (stereo not drawn),,7.31 µM (active)
CCN=C1S/C(=C\c2cn(CC)c3ccccc23)C(=O)N1CC,26.8% (inactive),
COc1ccc(CCN(C)C/C=C/c2ccccc2[N+](=O)[O-])cc1OC,4.02% (inactive),
CC(=O)Nc1nc(CC(C)C)cc2c1c(=O)oc1ccccc12,-0.314% (inactive),
O=C(Cn1nc(-c2ccc(N3CCOCC3)c([N+](=O)[O-])c2)c2ccccc2c1=O)N1CCCCC1,20.3% (inactive),
CC(=O)Nc1ccc(NC(=O)c2cc(C3CC3)nc3c2cnn3C(C)C)cc1,2.18% (inactive),
CCOC(=O)n1c(=O)n(Cc2ccccc2Cl)c2ccccc21,3.3% (inactive),
c1coc(Cn2c(-c3ccco3)nc3ccccc32)c1,-0.487% (inactive),
COc1ccc(OC)c(/C=N/n2c(-c3n[nH]c4c3CCC4)n[nH]c2=S)c1,-1.33% (inactive),
C=CCN1N=C(c2ccc(Cl)s2)CSC1=O,4.36% (inactive),
CCSc1cc(C)nc2c(-c3ccccc3)c(C)nn12,4.39% (inactive),
CCc1cc(=O)oc2c3c(cc(OCC(=O)Nc4cccnc4)c12)OC(C)(C)CC3,9.92% (inactive),
COc1ccc(C)cc1N(C(=O)c1snc(C(N)=O)c1N)C(C(=O)NC1CCCCC1)c1ccc(C)o1 (stereo not drawn),-0.356% (inactive),
CCOc1ccc(-c2nnc3n2N=C(c2ccc(OC)cc2)CS3)cc1,8.96% (inactive),
CCC(C)Nc1nc(N)c([N+](=O)[O-])c(Nc2ccccc2OC)n1 (stereo not drawn),25.2% (inactive),
Cc1nc(N2CCOCC2)c2cc(-c3ccccc3)sc2n1,,8.2 µM (active)
COc1ccc(C(=O)NCC2(c3ccc(OC)c(OC)c3)CCCC2)cc1OC,14.5% (inactive),
CCOC(=O)c1c(C)[nH]c(C)c1C(=O)COC(=O)c1sccc1C,0.504% (inactive),
CC(=O)Nc1cc(-c2ccccc2Cl)cn2c(-c3ccc(S(C)(=O)=O)cc3)cnc12,26.3% (inactive),
Nc1nc2sc3c(c2c(=O)s1)CCCC3,19.1% (inactive),
COc1ccc(-c2cc(NC=O)c3ncc(-c4ccc(OC)c(OC)c4)n3c2)cc1,,18.4 µM (active)
Cc1c(C)n(Cc2ccccc2)c2ncnc(NCCO)c12,-0.311% (inactive),
COc1ccc(C2=NN(C(C)=O)C(c3cccs3)C2)cc1OC (stereo not drawn),14.1% (inactive),
Cc1ccccc1Nc1nc(N)nc(-c2oc3ccccc3c2C)n1,23.8% (inactive),
CCCCCCSC1=C(C#N)C(c2ccc(O)cc2)CC(=O)N1 (stereo not drawn),-0.367% (inactive),
CC1CN(c2nc(N(C)c3ccccc3)nc(N)c2[N+](=O)[O-])CC(C)O1 (stereo not drawn),4.07% (inactive),
COc1ccc(OC)c(-c2nnc3n2N=C(c2ccc(OC)c(OC)c2)CS3)c1,,1.64 µM (active)

Structure (SMILES),activation,Potency
COC(=O)c1ccc(Cn2nc(-c3cc(C)ccc3C)ccc2=O)cc1,1.3% (inactive),
CCN(CC)S(=O)(=O)c1cc(NC(=O)c2ccccc2OCc2c(C)noc2C)ccc1C,1.93% (inactive),
CC(=O)c1cccc(Nc2nc(=O)c3cccnc3s2)c1,3.72% (inactive),
COc1cc2c(cc1OC)C(C)N(C(=O)C1COc3ccccc3O1)CC2 (stereo not drawn),1.66% (inactive),
O=c1[nH]nc(-c2ccc(NCCO)c([N+](=O)[O-])c2)c2ccccc12,13.2% (inactive),
CCOC(=O)C1=C(COC(=O)c2cc(S(=O)(=O)N3CCOCC3)ccc2F)NC(=O)NC1C (stereo not drawn),20.7% (inactive),
CCCCn1c(=NC(=O)c2cccnc2)c(C(=O)OCC)cc2c(=O)n3ccccc3nc21,7.86% (inactive),
CC(CCc1ccco1)NC(=O)c1cccc2c1C(=O)N(C1CCCCC1)C2 (stereo not drawn),6.34% (inactive),
CC1(c2ccccc2)NC(=O)N(CC(=O)NNC(=O)c2ccccc2F)C1=O (stereo not drawn),-0.706% (inactive),
CN(C)c1ccc(N=Nc2ccccc2C(=O)OCC(=O)Nc2ccccc2C(F)(F)F)cc1,4.63% (inactive),
COCc1cccc(-c2csc(C(C)(O)c3cccc(F)c3)n2)c1 (stereo not drawn),0.448% (inactive),
CCc1cc2c(-c3ccccc3)cc(=O)oc2c(CN2CCOCC2)c1O,4.04% (inactive),
COc1ccc(N(CC(=O)N/N=C/c2ccc(OC)c(OC)c2)S(=O)(=O)c2ccccc2)cc1,22.5% (inactive),
O=C(NCc1ccco1)c1cccc2c(-c3ccc(F)c(F)c3)coc12,15.6% (inactive),
CCOc1ncccc1C(=O)OCc1ccc(C(=O)OC)o1,3.21% (inactive),
O=c1[nH]n(CC2COC3(CCCCC3)O2)c(=O)c2ccccc12 (stereo not drawn),5.01% (inactive),
COc1cccc(/C=C/C(=O)Nc2ccc(N3CCOCC3)cc2)c1OC,0.215% (inactive),
CCOC(=O)c1c(C)n(-c2ccccc2)c2ccc(OCCN(C)C)cc12,1.98% (inactive),
Fc1ccccc1COc1ccc(Br)cc1CNCc1cccnc1,0.917% (inactive),
CCOC(=O)c1sc(NC(=O)C2=COCCO2)c(C#N)c1C,1.43% (inactive),
COc1ccc(CCN(C)C(=O)CCc2nnc(-c3ccccc3)o2)cc1OC,-0.272% (inactive),
COc1cccc(C2CC(=O)Nc3cc(OC)c(OC)c(OC)c32)c1OC (stereo not drawn),0.189% (inactive),
COc1ccc(S(=O)(=O)N(C)C)cc1NC(=O)c1ccc(OCC(=O)N2CCOCC2)c(OC)c1,0.301% (inactive),
CCOc1ccc(C(C)=O)cc1COC(=O)CCc1cc(OC)c(OC)c(OC)c1,1.66% (inactive),
CCOC(=O)c1cc(NC(=O)c2cccnc2)cc(C(=O)OCC)c1,0.228% (inactive),
CC(=O)c1cccc(N2C(=O)C3C4CCC(C4=C(C)C)C3C2=O)c1 (stereo not drawn),-0.946% (inactive),
